BRCT inh green = BRCA1 BRCT-phosphoprotein interaction inhibition. P38398. BRCA1 BRCT-phosphopeptide binding, green fluorescence polarization. Potency, µM (top dose mostly 76.9 µM), actives largely listed as inhibitors. 75,000 tested, 0.05% active
Target sequence (P38398 whole entry, looked up): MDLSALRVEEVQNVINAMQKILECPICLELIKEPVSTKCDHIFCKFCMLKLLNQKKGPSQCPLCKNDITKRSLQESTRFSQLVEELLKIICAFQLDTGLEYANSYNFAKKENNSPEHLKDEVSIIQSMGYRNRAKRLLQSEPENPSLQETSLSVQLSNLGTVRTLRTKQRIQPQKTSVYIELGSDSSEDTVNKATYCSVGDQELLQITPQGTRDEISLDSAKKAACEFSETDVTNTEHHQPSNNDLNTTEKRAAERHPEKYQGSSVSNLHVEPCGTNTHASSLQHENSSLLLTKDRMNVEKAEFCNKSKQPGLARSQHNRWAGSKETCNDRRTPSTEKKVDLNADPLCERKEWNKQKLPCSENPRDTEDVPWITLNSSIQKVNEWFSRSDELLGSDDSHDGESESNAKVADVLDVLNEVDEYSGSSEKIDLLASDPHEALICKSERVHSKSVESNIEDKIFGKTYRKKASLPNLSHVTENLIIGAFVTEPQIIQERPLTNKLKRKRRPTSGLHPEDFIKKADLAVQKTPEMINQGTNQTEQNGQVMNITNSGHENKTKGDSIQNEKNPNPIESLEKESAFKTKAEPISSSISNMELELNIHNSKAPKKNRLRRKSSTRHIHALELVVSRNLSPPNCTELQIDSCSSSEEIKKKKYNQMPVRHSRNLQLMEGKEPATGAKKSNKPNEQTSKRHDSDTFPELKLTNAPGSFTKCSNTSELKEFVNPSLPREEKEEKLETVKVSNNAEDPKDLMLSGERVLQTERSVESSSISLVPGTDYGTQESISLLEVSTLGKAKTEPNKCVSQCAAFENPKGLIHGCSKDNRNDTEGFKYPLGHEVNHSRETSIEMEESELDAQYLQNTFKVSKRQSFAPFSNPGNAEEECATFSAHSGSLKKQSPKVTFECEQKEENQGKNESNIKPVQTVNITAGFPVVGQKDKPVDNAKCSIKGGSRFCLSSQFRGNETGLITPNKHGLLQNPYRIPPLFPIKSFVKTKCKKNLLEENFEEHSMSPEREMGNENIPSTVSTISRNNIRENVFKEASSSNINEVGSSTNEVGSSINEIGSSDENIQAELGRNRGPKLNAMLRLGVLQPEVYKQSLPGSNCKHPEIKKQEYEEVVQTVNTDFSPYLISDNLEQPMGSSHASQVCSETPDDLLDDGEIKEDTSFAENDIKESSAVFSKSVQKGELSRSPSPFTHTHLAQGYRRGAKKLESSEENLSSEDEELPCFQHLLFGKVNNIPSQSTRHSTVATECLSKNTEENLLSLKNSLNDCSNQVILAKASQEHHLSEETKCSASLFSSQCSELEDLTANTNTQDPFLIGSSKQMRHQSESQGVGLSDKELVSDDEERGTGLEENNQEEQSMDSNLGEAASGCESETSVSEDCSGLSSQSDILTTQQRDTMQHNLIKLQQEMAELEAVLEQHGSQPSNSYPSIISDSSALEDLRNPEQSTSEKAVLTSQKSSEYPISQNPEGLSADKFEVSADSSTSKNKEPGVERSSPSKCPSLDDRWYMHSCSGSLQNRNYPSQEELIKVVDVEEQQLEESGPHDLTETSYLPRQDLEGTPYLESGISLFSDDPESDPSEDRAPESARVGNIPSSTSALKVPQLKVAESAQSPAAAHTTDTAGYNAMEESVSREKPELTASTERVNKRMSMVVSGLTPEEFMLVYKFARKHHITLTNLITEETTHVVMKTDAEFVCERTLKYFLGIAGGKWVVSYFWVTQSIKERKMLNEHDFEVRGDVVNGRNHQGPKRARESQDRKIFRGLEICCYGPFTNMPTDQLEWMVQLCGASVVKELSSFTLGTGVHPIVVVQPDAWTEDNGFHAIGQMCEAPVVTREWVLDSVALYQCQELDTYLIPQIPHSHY
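Fluorescence polarization: His-tagged BRCT (~35 kDa BRCA1 C-terminus, 250 nM) bound to 100 nM fluorescein-labeled phosphorylated 10-aa BACH1 peptide, pH 7.3 phosphate buffer with DTT and Tween 20. Compounds incubated 12 min at room temperature; inhibition read as lowered polarization.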
DNA Pol III inh = blocks replication by bacterial DNA polymerase III holoenzyme; AID 603; 71,000 tested, 0.25% active; reconstituted DNA polymerase III holoenzyme replication, biochemical; Potency, µM (titrated, usually from 57.1 µM)
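Reconstituted *E. coli* holoenzyme (0.35 nM Pol III, 1 nM beta, 154 nM SSB, 2 nM primase) was preincubated with compound for 15 min at RT. Synthesis on 1.4 nM ssM13Gori ran 35 min, then was stopped with PicoGreen/EDTA and read as dsDNA fluorescence.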
BRCT inh red = inhibitors of human BRCA1 BRCT-phosphoprotein interaction (red fluorophore); AID 892; BRCT-phosphopeptide binding, red fluorescence polarization; P38398; 75,000 tested, 0.03% active; Potency, µM (titrated, usually from 76.9 µM), hits mostly inhibitors
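Fluorescence polarization: 100 nM His-tagged BRCA1 BRCT with 100 nM TAMRA-labelled phospho-BACH1 decapeptide, phosphate buffer pH 7.3 with 150 mM NaCl, DTT, 0.01% Tween 20; 12 min RT. Binding inhibition seen as FP decrease.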
Tau filament bind = tau filament binding; P10636; recombinant tau filaments, thioflavin S fluorescence, 15 h; filaments grown with octadecylsulfate alongside compound; Potency, µM (highest dose often 57.1 µM); 71,000 tested, 2% active; AID 596;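 note: actives lower thioflavin S fluorescence by blocking filaments or displacing dye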
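Assay mix: 1 uM His-tagged tau, 30 uM sodium octadecylsulfate, thioflavine S dye in HEPES/NaCl/DTT buffer. Compound is added prior to the inducer. Fluorescence after 15 h at 37 C.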
Hsp90 Hop PPI = changes Hsp90-Hop TPR2A binding signal, up or down; 71,000 tested, 0.44% active; Potency, µM (titrated, usually from 57 µM); AlphaScreen TPR2A-His6 binding biotin-Hsp90 C-terminal peptide; AID 595; active = well fitted curve in either direction with a large enough effect; inconclusive = small, poorly fitted or top-dose-only effect, or another doubt
YjeE inh = displaces an ADP probe from E. coli YjeE (TsaE); P0AF67; purified YjeE enzyme, qHTS inhibition assay; Potency, µM; 71,000 tested, 0.05% active; AID 605
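Purified YjeE (10 uM) with BODIPY Texas Red-labeled ADP probe (2 uM); compounds pin-transferred, 15 min at room temperature. Binding inhibition read as decreased fluorescence polarization; ADP titration as control.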
Large screens that a line does not name were inactive; ! = a repeat was not active. The list is not random: actives were taken first. Their share in the collection is about 2.4%. Unless noted, calls come from the whole dose curve; as a rule, active = well fitted curve in the direction sought with a large enough effect; inconclusive = small, poorly fitted or top-dose-only effect, or another doubt; inactive = no such curve, though single readings can be large; an effect the other way counts as inactive or inconclusive.

O=C(COC(=O)c1ccccc1)NCc1ccco1	none
Nc1cc(Cl)c(N)cc1Cl	Tau filament bind 25µM
COc1cccc(Cn2c(=O)c(-c3cc(F)cc(F)c3)nc3cnc(N4CCNCC4)nc32)c1	Tau filament bind 4µM
COc1cccc(Cn2c(=O)c(C)nc3cnc(N4CCNCC4)nc32)c1	none
CC(C)Cn1c(N)c(C(=O)COC(=O)c2cc(-c3ccco3)nc3ccccc23)c(=O)n(C)c1=O	Tau filament bind 13µM
Cc1ccc(C)c(NS(=O)(=O)c2cc(C(=O)O)ccc2Cl)c1	none (no result: DNA Pol III inh, Tau filament bind, Hsp90 Hop PPI, YjeE inh)
CCN(CC)CCNc1ccc(CO)c2sc3ccccc3c(=O)c12	DNA Pol III inh inconclusive, Tau filament bind 4µM
CCN1C(=O)/C(=c2\o/c(=C3\C=Cc4ccccc4N3CC)c(=O)n2CC)SC1=S	Tau filament bind inconclusive
Nc1ncnc2c1nc(Br)n2[C@@H]1O[C@H]2COP(=O)(O)O[C@@H]2[C@H]1O	none
O=C(O)c1cc2ccccc2c(S(=O)(=O)O)c1O	none
CN(C)C(=O)c1ccc(-c2nc(Nc3ccncc3)c3ccccc3n2)cc1	none
c1ccc(Nc2nc(-c3ccc4c(c3)OCO4)nc3ccccc23)cc1	Tau filament bind 25µM
S=C([S-])NCCNC(=S)[S-].[Zn+2]	DNA Pol III inh 0.4µM, Hsp90 Hop PPI 16µM
Cn1c(C(=O)NCc2ccc3c(c2)OCO3)cc2sccc21	none
N#C/C(=C\N1CCNC1=S)C(=O)c1ccc2ccccc2c1	none
O=C(c1cccc(-n2cnnn2)c1)N1CCOCC1	none
C[C@@]12C(=O)OC(=O)[C@@]1(C)[C@@H]1CC[C@@H]2O1	Tau filament bind 32µM
N#Cc1cc2c(nc1SCc1ccncc1)CCC2	Tau filament bind 6.3µM
S=c1[nH]c2ccccc2s1	none
CC1(C)CC(Nc2ccc(Nc3ccccc3)cc2)CC(C)(C)N1	Tau filament bind 1.6µM
CCOc1ccc2noc3c2c1C(=O)c1ccccc1-3	BRCT inh green 4µM, Hsp90 Hop PPI inconclusive
OCC(O)CN1CCN(c2ccccc2)CC1 (configuration not stated)	none (no result: DNA Pol III inh, Tau filament bind, Hsp90 Hop PPI, YjeE inh)
O=C1CSC(=S)N1/N=C\c1ccc(Cl)c([N+](=O)[O-])c1	Tau filament bind 4µM
COc1ccc(Nc2nc3ccccc3nc2C)cc1	Tau filament bind 20µM
CC(C)CCC[C@@H](C)[C@@H]1CC[C@@H]2[C@H]3CC[C@H]4C[C@@H](N)CC[C@@]4(C)[C@@H]3CC[C@]21C	none
COc1ccc(N2C(=O)c3ccc(NC(C)=O)cc3C2=O)cc1	none
O=C(Oc1ccccc1)n1c(=O)oc2ccc(Cl)cc21	none (no result: DNA Pol III inh, Tau filament bind, Hsp90 Hop PPI, YjeE inh)
O=c1cc(Nc2ccc3c(c2)OCCO3)[nH]c(=O)n1-c1ccc(Br)cc1	none
Nc1ccccc1NC1=CC(=O)CC(c2ccco2)C1 (configuration not stated)	Tau filament bind 16µM
Nc1c(C(=O)NCc2ccco2)sc2nc3c(cc12)C(=O)CCC3	Tau filament bind 20µM
CCOc1ccc(-c2nc(-c3ccccc3)no2)cc1OCC	none
O=c1c2c3nc4ccccc4nc3n(Cc3ccccc3)c2ncn1Cc1ccco1	Tau filament bind 10µM
COc1ccc(-n2nc3ccccc3n2)cc1	none
CCN1CCC[C@@H]1CNC(=O)c1c(O)c(Cl)cc(Cl)c1OC	none
NCCOB(c1ccccc1)c1ccccc1	YjeE inh inconclusive
O=C(Nc1ccc2c(c1)OCO2)C1Cc2ccccc2CN1S(=O)(=O)c1cccs1 (configuration not stated)	Tau filament bind 25µM
COc1ccc(C)cc1NC(=O)C1CCCN1S(=O)(=O)c1ccc2c(c1)CCC(=O)N2 (configuration not stated)	Tau filament bind 25µM
N#CCCn1c(=O)c(-c2cccs2)nc2cnc(N3CCNCC3)nc21	BRCT inh green inconclusive
Cc1cccc(-n2c(SCC(=O)Nc3nnc(C)s3)nnc2-c2ccoc2C)c1	Tau filament bind 16µM, Hsp90 Hop PPI inconclusive
CC1(C)CC(NC(=O)c2ccccc2Cl)CC(C)(C)N1	none
O=C(Nc1nc(-c2ccccn2)cs1)C1COc2ccccc2O1 (configuration not stated)	Hsp90 Hop PPI 16µM
O=C(Nc1ccc2c(c1)OCO2)c1cc(C2CC2)on1	none
CN1CCN(c2ccc(NC(=O)Cc3ccccc3)cc2)CC1	none
CCN1C(=O)c2c(C)nc3ccccc3c2C1=O	Tau filament bind 16µM
COc1ccc(NCc2nnc(SCC(=O)Nc3cc(C(F)(F)F)ccc3Cl)o2)cc1	Tau filament bind 20µM, Hsp90 Hop PPI inconclusive
CC(C)(C)N1C(=O)Cc2c1nc(N)c1c(N)nc(N3CCCCC3CO)c(C#N)c21 (configuration not stated)	Tau filament bind 7.9µM, Hsp90 Hop PPI inconclusive
COc1cc(C2Nc3ccc4ncccc4c3C3=C2C(=O)CCC3)cc(OC)c1O (configuration not stated)	none
COC(=O)[C@@H](NC(=O)c1cc(-c2ccccc2)nc2ccccc12)c1ccccc1	none (no result: BRCT inh green, BRCT inh red)
CC1=NCC[N@@+]1(CCc1ccccc1)Cc1ccccc1	none
NCCc1nc(-c2nc(C(=O)O)cs2)cs1	none
CCOC(=O)c1ccc(N)cc1	none
Cn1c(SCC(=O)Nc2ccc(N3CCOCC3)c(Cl)c2)nnc1-c1ccccc1	Tau filament bind 10µM
O=C(O)[C@H]1CCCC[C@@H]1c1c2ccc(=O)c(O)c-2oc2c(O)c(O)ccc12	DNA Pol III inh 0.32µM, Tau filament bind 4µM, Hsp90 Hop PPI inconclusive
Cc1ccc(-c2cn(S(=O)(=O)c3cccc4nsnc34)nc2N)cc1	Tau filament bind 16µM, Hsp90 Hop PPI inconclusive
O=C(O)c1ccc(Nc2ccnc3cc(Cl)ccc23)cc1O	none
CNC(=O)c1c(NC(=O)c2nc3ccccc3s2)sc2c1CCC2	Tau filament bind 0.63µM
O=C(COC(=O)c1cc(-c2cccs2)nc2ccccc12)NCc1ccco1	Tau filament bind 16µM
CN1CCC[C@@H]1c1cccnc1.O=C(O)c1ccccc1O.O=C([OH2+])c1ccccc1O.O=C([OH2+])c1ccccc1O.[Mn]	none
COc1ccc(OC)c(NC(=O)C2CCCN2C(=O)C2CCC(C)CC2)c1 (configuration not stated)	Tau filament bind 20µM
COc1ccc(-n2c(=O)c(-c3cc(F)cc(F)c3)nc3cnc(N4CCNCC4)nc32)cc1	Tau filament bind 3.2µM
NC(=S)NNC(N)=S	none
O=c1c(-c2cc(F)cc(F)c2)nc2cnc(N3CCNCC3)nc2n1Cc1ccc(F)cc1	Tau filament bind 4µM, YjeE inh inconclusive
